# rCAG binder: binders of r(CAG) RNA repeats, primary screen, biochemical, fluorescence. r(CAG) RNA repeat, TO-PRO-1 dye displacement fluorescence. inhibition, % at 3 µM. 370,000 compounds, 1.3% hits. AID 651821, 2012;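 active means inhibition above the plate cutoff, the mean of all test compounds on that plate plus 3 SD, cut at about 35% in these data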;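 further: 0% = DMSO alone and 100% = 100 µM mitoxantrone as full dye displacement; higher means more dye released from RNA so lower well fluorescence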
# TLR4 MyD88 comp: inhibitors of TLR4-MyD88 association in cells, primary screen, cell-based, HeLa CL3-4, BLA complementation, FRET ratio; inhibition, % at 8.4 µM; Toll-like receptor 4 (Homo sapiens) + Myeloid differentiation primary response protein …; HeLa CL3-4 TLR4/MyD88 BLA complementation; 200,000 compounds, 0.18% hits; AID 861, 2007; in the data active means inhibition above about 25%;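 further: 0% = vehicle and 100% = reference inhibitor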
# PRMT1 inh: PRMT1 methyltransferase inhibitors, primary screen, biochemical, fluorescence polarization. 370,000 compounds, 1.3% hits. inhibition, % at 2.79 µM. AID 652257, 2013. recombinant PRMT1, activity-based probe fluorescence polarization;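 active means inhibition above about 21% made by adding two undisclosed values, limit read from the data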
# NOD2 RIPK2 PPI: NOD2-RIPK2 binding disruptors in cells, primary screen, fluorescence, CHO cells, BLA complementation; AID 624267, 2012; CCF4 ratio; Receptor-interacting serine/threonine-protein kinase 2 (Homo sapiens), O43353; inhibition, % at 4.98 µM; 360,000 compounds, 0.38% hits; in the data active means inhibition above about 21%;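 further: 0% = vehicle only and 100% = reference blocker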
# ABHD5-PLIN5 inh: ABHD5-PLIN5 interaction inhibitors, primary screen, cell lysate, split luciferase complementation, luminescence; inhibition, % at 4 µM; AID 602281, 2012; Perilipin-5 (Homo sapiens) + 1-acylglycerol-3-phosphate O-acyltransferase ABHD5 (Homo …; Split G. princeps luciferase complementation, 4 h; 360,000 compounds, 0.78% hits;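 active means inhibition above the mean inhibition across every tested compound plus 3 SD, cut at about 22% in these data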;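 further: 0% = DMSO only wells and the 100% control is not disclosed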
# TLR9-MyD88 inh: inhibitors of TLR9-MyD88 association in cells, primary screen, cell-based, CHO, BLA complementation, fluorescence. Toll-like receptor 9 (Homo sapiens) + Myeloid differentiation primary response protein …. CCF4 FRET ratio. inhibition, % at 4.98 µM. 340,000 compounds, 0.21% hits. AID 504734, 2011;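 active means inhibition above the mean over all tested compounds plus 3 SD, cut at about 21% in these data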;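 further: 0% = DMSO only wells and 100% = clavulanate BLA inhibitor control wells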
# TLR4 MyD88 cnf: TLR4-MyD88 association inhibitors, retest, confirmation, cell-based, HeLa CL3-4, BLA complementation, FRET ratio; shares compounds with TLR4 MyD88 comp; CCF4 FRET ratio; inhibition, % at 8.4 µM; 350 compounds, 50% hits; AID 941, 2007;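 active means mean inhibition across three repeat runs above about 25% carried over from the earlier screen, limit read from the data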;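 further: plate controls were DMSO only for no effect and clavulanic acid blocking BLA at full dose for full effect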
# BLA inhibitor ct: inhibits beta-lactamase activity, counter-screen to TLR4-MyD88 binding inhibitors; AID 1237; inhibition, % at 8.4 µM; shares compounds with TLR4 MyD88 comp; HeLa BLA reporter, CCF4 FRET ratio; 350 compounds, 63% hits;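 active means mean inhibition over three repeats above about 26% taken from the earlier screen, limit read from the data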;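 further: HeLa cells stably expressing beta-lactamase reporter as counterscreen for TLR4-MyD88 inhibitors; 0% = DMSO and 100% = clavulanic acid full inhibition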
# An asterisk follows results filed as active; nt = no result shown. In the library only some 3.3% were active in any assay of this set; here they are far more common.
SMILES,rCAG binder,TLR4 MyD88 comp,PRMT1 inh,NOD2 RIPK2 PPI,ABHD5-PLIN5 inh,TLR9-MyD88 inh,TLR4 MyD88 cnf,BLA inhibitor ct
O=[N+]([O-])c1ccc(Sc2ncccn2)c([N+](=O)[O-])c1,-1,nt,2,-1,-1,nt,nt,nt
CC(C)OC(=O)/C(C#N)=C/c1ccc(-c2ccc(SC(F)F)cc2)o1,2,26*,-3,0,7,0,4,21
COc1ccc(NS(=O)(=O)c2cc(N)ccc2N2CCCCC2)cc1,7,nt,-1,-7,2,-12,nt,nt
CCCCC(=O)Nc1sc2c(c1C(=O)OCC)CCC(C=O)=C2Cl,nt,26*,nt,9,9,19,38*,45*
Cc1ccccc1-c1ccc(C(=O)NCc2ccccc2)o1,-1,-9,-3,0,-3,-4,nt,nt
O=C1NN(c2ccccc2)C(=O)/C1=C\c1cccn1-c1ccc(Cl)c([N+](=O)[O-])c1,26,-4,0,2,0,2,nt,nt
O=c1c(Br)c(Br)cnn1-c1ccccc1,2,35*,6,19,2,9,20,-6
Cn1c(=O)c2cc(NC(=S)NC3CCCCC3)ccc2n1-c1ccccc1,4,nt,2,-13,-7,nt,nt,nt
Cn1c(=O)c2c(-c3ccccc3)n(-c3cc([N+](=O)[O-])ccc3O)cc2n(C)c1=O,9,nt,6,-4,0,5,nt,nt
O=S(=O)(Nc1cc2nc3ccccc3nc2n1Cc1ccccc1)c1ccc(Cl)cc1,15,36*,2,44*,15,-2,33*,66*
CCOC(=O)c1c(NC2=NS(=O)(=O)c3ccccc32)sc2c1CCC(C)C2 (configuration not stated),1,52*,-3,5,-3,2,-1,15
CC1(C)CC(C(CC(=O)O)c2ccccc2)CCO1 (configuration not stated),-1,15,-2,5,4,-3,nt,nt
CCN(CC)c1ccc(/C=C/c2nc3ccccc3s2)cc1,nt,56*,nt,nt,nt,nt,48*,76*
CN(C)CCCNc1nc2cc(-c3ccc4c(ccn4C)c3)sc2c(=O)n1C,16,nt,-3,3,11,nt,nt,nt
Nc1nnc(-c2cc3c(ccc4ccccc43)oc2=O)s1,nt,38*,nt,nt,nt,nt,31*,58*
CC(=O)c1sc(-c2ccccc2)cc1NS(=O)(=O)c1ccc(C)cc1,9,nt,0,-1,-2,3,nt,nt
COc1cccc(/C=C/C(=O)c2c(O)cc(C)oc2=O)c1O,17,26*,5,2,6,-6,-2,0
